Common to all, as to experiment: NCI-60 one-dose screen, 48 h (100 = growth as untreated, 0 = no growth, -100 = all killed)
What all share (settings): 10 µM

Experiment [1] relates to BT-549 breast.
The subject of experiment [2] is MDA-MB-435 melanoma.
Experiment [3] concerns SW-620 colon.
The subject of experiment [4] is MCF7 breast.
The test system of experiment [5] is HCT-116 colon.
Experiment [6] has as its system HCC-2998 colon.
The subject of experiment [7] is KM12 colon.

About 83,000 compounds went through this panel and 20% of them were active in at least one assay; those are over-represented in the sample as a whole.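 Treatment: one concentration, 48 hours, 96-well format. Scoring: percent growth, with anything below 10 considered active.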 Values without a mark were called inactive. Activity calls are given as the source filed them.

Regarding `O=C(Nc1nc2ccc(F)cc2s1)c1cc(-c2ccc(F)cc2)n2nc(-c3ccccc3)cc2n1`, the growth is 88% in experiment [1]; 62.7% in experiment [2]; 62.4% in experiment [3]; 80.6% in experiment [4]; 79.1% in experiment [5]; 99.8% in experiment [6]. Further, in experiment [7], the growth is 65.9%.
For `O=C(CCCCC(=O)Nc1ccc2c(c1)/C(=C/c1ccc[nH]1)C(=O)N2)NO`, the growth in experiment [1] is 97.1%; in experiment [2], 74.8%; in experiment [3], 83.9%; in experiment [4], 61.9%; in experiment [5], 88.3%; in experiment [6], 101%. Further, in experiment [7], the growth was 78%.
Regarding `CCCCCCc1cc(N=Nc2ccc(S(=O)(=O)Nc3cc(C)nc(C)n3)cc2)c(O)cc1O`, the growth in experiment [1] was 89.9%; in experiment [2], 100%; in experiment [3] it was 113%; in experiment [4], 92.7%; in experiment [5], 86.3%; in experiment [6] it was 101%. Also, the growth in experiment [7] is 104%.
With `NC(=S)N=Nc1c(O)c2ccccc2c2ccccc12`, the growth is 49.5% in experiment [1]; -85.5% (active) in experiment [2]; 47% in experiment [3]; 24.5% in experiment [4]; 32% in experiment [5]; 98.6% in experiment [6]. Besides, in experiment [7], the growth is 92%.
For `Clc1ccc2c(NCCCNc3nccc(Nc4ccc(Br)cc4)n3)ccnc2c1`, the growth in experiment [1] is 4.45% (active); in experiment [2] it was -88.3% (active); in experiment [3] it was -74.4% (active); in experiment [4] it was -98.8% (active); in experiment [5], -97.5% (active); in experiment [6], -91.4% (active). Besides, the growth in experiment [7] was -48.6% (active).
Take `COc1ccc(NC(=O)Cc2nc3nc4sc(C)c(C)c4c(=O)n3[nH]2)cc1`: the growth was 103% in experiment [1]; 105% in experiment [2]; 104% in experiment [3]; 96% in experiment [4]; 101% in experiment [5]; 98.1% in experiment [6]. The growth in experiment [7] is 104%.
`Nc1nc(N)c2c(ccc3nccc32)[nH]1`: the growth is 21% in experiment [1]; 34.8% in experiment [2]; 29.4% in experiment [3]; 54% in experiment [4]; 15.1% in experiment [5]; 54.4% in experiment [6]. Also, in experiment [7], the growth is 62.4%.
In the case of `Cc1cc(C)c(NC(=O)c2sc3nc4c(cc3c2N)C(=O)CCC4)c(C)c1`, the growth in experiment [1] is 56.7%; in experiment [2], -34.4% (active); in experiment [3], 15.6%; in experiment [4], 16.8%; in experiment [5], 23.1%; in experiment [6], 30.9%. Also, the growth in experiment [7] is 27.3%.
With `N#Cc1ncc(Br)c(NC2CCCCCC2)n1`, the growth in experiment [1] is 98.4%; in experiment [2] it was 103%; in experiment [3], 113%; in experiment [4], 92.1%; in experiment [5] it was 104%; in experiment [6], 111%. For the same molecule, the growth in experiment [7] is 113%.
On to `COc1cc(Nc2ccnc(NCCCNc3ccnc4cc(Cl)ccc34)n2)cc(OC)c1`, for which the growth in experiment [1] is 19.7%; in experiment [2], -81.9% (active); in experiment [3], -43.3% (active); in experiment [4], 3.36% (active); in experiment [5], -53.6% (active); in experiment [6], -65% (active). Also, the growth in experiment [7] was 47.1%.
For `C/C(N)=C(\C#N)C(=O)c1ccccc1`, the growth in experiment [1] is 113%; in experiment [2] it was 100%; in experiment [3] it was 106%; in experiment [4], 96.6%; in experiment [5], 102%; in experiment [6], 102%. Also, in experiment [7], the growth is 107%.
Turning to `CCN(CC)CCOc1nc2cc(OC)c(OC)cc2c2c1-c1ccc(OC)cc1C2=O`, the growth in experiment [1] was 81.3%; in experiment [2], 86.2%; in experiment [3] it was 45.4%; in experiment [4] it was 35%; in experiment [5], 47.4%; in experiment [6] it was 82.6%. Moreover, the growth in experiment [7] is 64.7%.
In the case of `Clc1cc2c(c(CSc3nc4ccccc4n4cccc34)c1)OCOC2`, the growth is 81.2% in experiment [1]; 92.2% in experiment [2]; 94.4% in experiment [3]; 8.11% (active) in experiment [4]; 80% in experiment [5]; 85.4% in experiment [6]. In experiment [7], the growth was 88.4%.
Take `Cc1cc(=O)[nH]c(N/N=C/c2ccccc2O)n1`: the growth in experiment [1] is 101%; in experiment [2], 72.1%; in experiment [3] it was 56.5%; in experiment [4], 4.95% (active); in experiment [5], 8.06% (active); in experiment [6] it was 54.3%. Also, in experiment [7], the growth is 51.2%.
Turning to `COc1ccc(-c2nc(-c3nc4ccc(OC)cc4[nH]3)cc3c2[nH]c2ccccc23)cc1`, the growth in experiment [1] was 39.8%; in experiment [2] it was 39.2%; in experiment [3], 40.6%; in experiment [4], 31.8%; in experiment [5], 21.3%; in experiment [6], 57.4%. Moreover, the growth in experiment [7] is 20.4%.
In the case of `COc1ccc(C2=Nc3c(C)nn(-c4ccccc4)c3NC(c3ccc(Oc4ccnc5cc(Cl)ccc45)c(OC)c3)C2)cc1` (stereo unspecified), the growth in experiment [1] is 93%; in experiment [2] it was 80.4%; in experiment [3], 81.7%; in experiment [4], 60.6%; in experiment [5], 45.6%; in experiment [6], 89.7%. In addition, the growth in experiment [7] was 85.4%.
`O=C(Nc1ccc(CN2CCc3nc4cc(O)c(O)cc4cc32)cc1)c1ccc(Cl)c(Cl)c1`: the growth is 101% in experiment [1]; 100% in experiment [2]; 97.2% in experiment [3]; 93.7% in experiment [4]; 100% in experiment [5]; 112% in experiment [6]. For the same molecule, the growth in experiment [7] was 99.9%.
For `COc1ccc(-c2nc3sccn3c2-c2nc3c([nH]2)C(=O)c2ccccc2C3=O)cc1`, the growth in experiment [1] is 112%; in experiment [2] it was 95.9%; in experiment [3], 101%; in experiment [4], 83.8%; in experiment [5], 91%; in experiment [6] it was 95.7%. For the same molecule, the growth in experiment [7] is 103%.
As for `COc1ccc(-c2nnc(-c3c(-c4ccccc4)nc4ncccn34)o2)cc1OC`, the growth in experiment [1] was 88.6%; in experiment [2], 117%; in experiment [3], 109%; in experiment [4], 102%; in experiment [5], 103%; in experiment [6], 106%. In addition, the growth in experiment [7] was 100%.
As to `CCOC(=O)CCC(NC(=O)c1ccc(N)cc1)C(=O)OCC` (stereo unspecified), the growth was 44.8% in experiment [1]; 117% in experiment [2]; 107% in experiment [3]; 103% in experiment [4]; 106% in experiment [5]; 105% in experiment [6]. For the same molecule, the growth in experiment [7] was 106%.
For the molecule `O=C1N=NC2=C1c1c3ccccc3c(O)n1CC2`, the growth in experiment [1] was 110%; in experiment [2], 99.8%; in experiment [3], 106%; in experiment [4] it was 94.2%; in experiment [5], 93.9%; in experiment [6], 101%. Moreover, the growth in experiment [7] was 109%.
For `C[C@@H]1C=C2C(=O)O[C@@H]3CC[C@H](C1)[C@]23O`, the growth is 54.4% in experiment [1]; 57.7% in experiment [2]; 48.8% in experiment [3]; 36.8% in experiment [4]; 48.7% in experiment [5]; 99.9% in experiment [6]. For the same molecule, in experiment [7], the growth is 100%.
Take `CS(=O)(=O)Nc1cccc(-c2cc(-c3ccccc3Cl)c(C#N)c(N)n2)c1`: the growth in experiment [1] was 37.1%; in experiment [2] it was -45.8% (active); in experiment [3], 24.5%; in experiment [4], 22.7%; in experiment [5] it was 21.8%; in experiment [6], -3.16% (active). For the same molecule, the growth in experiment [7] was 24.5%.
In the case of `Fc1ccc(-c2nnc(-c3c(-c4ccc(F)cc4)nc4ccccn34)o2)cc1`, the growth in experiment [1] was 60.2%; in experiment [2], 85.1%; in experiment [3], 91.1%; in experiment [4] it was 59.8%; in experiment [5], 45.4%; in experiment [6], 94.1%. The growth in experiment [7] was 79.9%.
Regarding `CN1CCC2(CC1)NC(=O)c1c(c3ccc(Cl)c(Cl)c3n1C)C2C#N` (stereo unspecified), the growth in experiment [1] is 84.9%; in experiment [2] it was 49.2%; in experiment [3] it was 83.9%; in experiment [4], 28.5%; in experiment [5], 43%; in experiment [6], -1.84% (active). Further, in experiment [7], the growth is 106%.
Take `O=C(c1cccs1)c1ccccc1Cc1ccccc1`: the growth in experiment [1] is 106%; in experiment [2], 103%; in experiment [3], 104%; in experiment [4], 102%; in experiment [5], 113%; in experiment [6], 114%. The growth in experiment [7] was 104%.
With `Cc1nc2ccc(CN(C)c3ccc(C(=O)N[C@@H](CCC(=O)O)C(=O)O)s3)cc2c(=O)[nH]1`, the growth was 57.4% in experiment [1]; 61.6% in experiment [2]; 71.4% in experiment [3]; 23.3% in experiment [4]; 40% in experiment [5]; 28.5% in experiment [6]. Further, in experiment [7], the growth was 73.4%.
Take `CCCCCCN(CCCCCC)CC(O)c1ccc2c3c(cccc13)CC2` (stereo unspecified): the growth in experiment [1] is 62.8%; in experiment [2] it was 42.9%; in experiment [3], 19.2%; in experiment [4] it was 54.2%; in experiment [5] it was 17.4%; in experiment [6] it was 20.3%. Further, the growth in experiment [7] is 58%.
As for `O=C(CCCCCCC(=O)Nc1cccnc1)NO`, the growth in experiment [1] was 69.5%; in experiment [2], 19.8%; in experiment [3] it was 35.6%; in experiment [4], 35.3%; in experiment [5], 9.09% (active); in experiment [6], 40%. The growth in experiment [7] was 6.19% (active).
Consider `N#CSCC1CC(O)(c2ccccc2)CC(c2ccc(Cl)cc2)O1` (stereo unspecified), for which the growth in experiment [1] was -11.5% (active); in experiment [2], 3.01% (active); in experiment [3] it was -53.5% (active); in experiment [4] it was 14.7%; in experiment [5], 10.1%; in experiment [6], 94.9%. In experiment [7], the growth was 22.3%.
For `Clc1ccc(Sc2nc(NC3CC3)nc(Sc3ccc(Cl)cc3)n2)cc1`, the growth is 104% in experiment [1]; 87.8% in experiment [2]; 83.3% in experiment [3]; 72% in experiment [4]; 53.7% in experiment [5]; 90.2% in experiment [6]. In addition, in experiment [7], the growth was 76.6%.
Turning to `CC1(C)N=C(N)N=C(N)N1c1ccc(CCc2ccccc2)c(Cl)c1`, the growth is 35.6% in experiment [1]; 16.2% in experiment [2]; 17.6% in experiment [3]; 13.4% in experiment [4]; 10.2% in experiment [5]; 15.3% in experiment [6]. The growth in experiment [7] was 13.5%.
Take `COc1ccc(-c2cc(-c3cccc(NS(C)(=O)=O)c3)nc(N)c2C#N)cc1`: the growth in experiment [1] is 40.1%; in experiment [2], -55.2% (active); in experiment [3], 27.4%; in experiment [4], 16.5%; in experiment [5], 17%; in experiment [6], -25.7% (active). For the same molecule, the growth in experiment [7] was 17.6%.

The record behind these values is PubChem BioAssay (NCI).
